From PubChem
PfGluPho inh = PfG6PD enzyme inhibitors, primary screen, biochemical, fluorescence intensity, uHTS. glucose-6-phosphate dehydrogenase-6-phosphogluconolactonase (Plasmodium falciparum 3D7). PfGluPho enzyme, NADPH resazurin-diaphorase fluorescence. inhibition, % at 20 µM. 0.78% of 350,000 active;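 active means inhibition reaching at least a set limit at 20 µM in the primary screen, cut at about 59% in these data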
ALR H2O2 inh = inhibitors of human ALR sulfhydryl oxidase, primary screen, biochemical, H2O2 detection, HRP-luminol luminescence, single point. purified ALR, DTT oxidation. AID 485317, 2010. inhibition, % (no concentration beside the values). 3.8% of 290,000 active. FAD-linked sulfhydryl oxidase ALR (Homo sapiens), P55789;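 active means mean replicate inhibition above about 79%, with every replicate also reaching it, limit read from the data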
Target sequence (P55789 whole entry, looked up): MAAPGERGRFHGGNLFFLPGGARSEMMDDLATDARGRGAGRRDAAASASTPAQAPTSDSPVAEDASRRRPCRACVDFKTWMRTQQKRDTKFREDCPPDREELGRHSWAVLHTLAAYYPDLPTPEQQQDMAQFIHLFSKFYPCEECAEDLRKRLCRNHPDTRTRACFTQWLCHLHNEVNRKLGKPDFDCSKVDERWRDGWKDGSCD
M18AAP inhibitor = PfM18AAP inhibitors, malaria aminopeptidase, primary screen, biochemical, QFRET, recombinant enzyme; 1.2% of 290,000 active; inhibition, % at 7.35 µM; AID 1822, 2009; H-Glu-NHMec fluorogenic cleavage;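 active means inhibition above the campaign mean inhibition over all tested compounds plus 3 SD, cut at about 28% in these data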
Cardio protect = cardioprotection against H2O2-induced cell death, primary screen, uHTS, H9c2 cells, ATPLite luminescence. H9c2 cardiomyocytes, H2O2 injury protection, 2 h. protection from H2O2 cell death, % at 20 µM. 0.63% of 360,000 active. AID 588492, 2011;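 active means compounds giving at least 50% protection of heart cells from peroxide-induced death in the single-dose screen, raw or plate-pattern-corrected value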
PHOSPHO1 block = PubChem AID 1565; Phosphoethanolamine/phosphocholine phosphatase (Homo sapiens), Q8TCT1; recombinant PHOSPHO1, absorbance phosphatase assay; inhibition, % at 13.3 µM; 1.1% of 290,000 active; in the data active means inhibition above about 60%
Target sequence (Q8TCT1 whole entry, looked up): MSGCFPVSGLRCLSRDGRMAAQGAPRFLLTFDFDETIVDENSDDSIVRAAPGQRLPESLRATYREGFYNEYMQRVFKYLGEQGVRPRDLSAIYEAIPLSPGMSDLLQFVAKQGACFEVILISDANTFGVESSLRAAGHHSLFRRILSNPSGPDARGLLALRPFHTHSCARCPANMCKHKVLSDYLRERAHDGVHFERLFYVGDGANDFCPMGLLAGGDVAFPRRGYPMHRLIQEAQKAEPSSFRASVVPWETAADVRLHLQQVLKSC
Hits are given with their value; – = inactive; · = no result shown. This is a sample that favours compounds with a hit; in the whole collection about 5.6% have one here.

SMILES	PfGluPho inh	ALR H2O2 inh	M18AAP inhibitor	Cardio protect	PHOSPHO1 block
CCC(C(=O)NCCC(C)C)n1ccc2cc(S(=O)(=O)N3CCCCC3)ccc21 (stereo not given)	–	–	–	–	63
O=C(NCCc1ccc(Cl)cc1)c1cccs1	–	–	–	–	–
COc1ccc(-n2cnnc2SCC(=O)c2cc(C)n(Cc3cccs3)c2C)cc1	–	–	–	–	–
Cc1cccc(/C=C/C(=O)c2ccc([N+](=O)[O-])o2)c1	–	–	·	–	·
CCOc1cc(CNS(=O)(=O)c2ccc3c(c2)CC(=O)N3C)cc(OCC)c1OCC	–	–	–	–	64.9
CN(C(=O)CSc1ncnc2sc3c(c12)CCCC3)C1CCS(=O)(=O)C1 (stereo not given)	–	–	·	–	·
Cc1cs/c(=N\N=C\c2ccccc2)n1Cc1ccco1	–	84	–	–	–
O=C(CSCc1ccc(F)cc1)N1CCN(c2ccccc2)CC1	–	–	–	–	–
CCN(CC)S(=O)(=O)c1ccc(N(C)C)c(NC(=O)CSCc2c(C)noc2C)c1	–	–	–	–	–
CC(=O)Oc1ccc2nc(-c3ccc(Br)o3)oc(=O)c2c1	–	80	–	–	·
Cc1noc(C)c1NC(=O)Nc1cccc2c1O[C@H](CN(C)C(=O)NC1CCCCC1)[C@@H](C)CN([C@H](C)CO)C2=O	–	–	·	–	·
COc1ccc(CCCNC(=O)C2(C)Cc3c(-c4cccc(C(N)=O)c4)ccnc3O2)cc1 (stereo not given)	·	·	·	–	·
CC1(C)CC(=O)C2=C(C1)Nc1ccccc1NC2c1ccc(F)c(F)c1 (stereo not given)	–	98.7	–	–	–
CCN(Cc1cccs1)C(=O)CN1CCN(S(=O)(=O)c2ccc3c(c2)OCCCO3)CC1	–	·	·	–	·
O=C(NCCc1ccc(F)cc1)c1ccc(Cl)c(S(=O)(=O)N2CCOCC2)c1	–	–	·	–	·
Cc1ccsc1CN(C)C(=O)CN1C(=O)NC2(CCCCC2C)C1=O (stereo not given)	–	–	·	–	·
CC(C)c1ccc(-c2nn(-c3ccccc3)cc2C(=O)NCC2CCCO2)cc1 (stereo not given)	–	–	·	–	·
O=C(CCN1CCOCC1)c1ccc(Cl)cc1	–	96.3	–	–	–
CC(C)(C)NC(=O)CSc1nc2cccnc2n1C1CCCCC1	–	–	–	–	–
COc1ccc(-c2nc3ccc(C)cn3c2Cc2ccc(C)cc2)cc1OC	·	·	·	–	·
CC(=O)Nc1cc(-c2ccccc2)ccc1O	–	99	–	–	90
COc1ccc(NC(=O)CCCn2nc(C)c3c(C)n(-c4ccccc4)nc3c2=O)cc1OC	–	–	–	–	–
Cn1c(-c2ccccc2Br)n[nH]c1=S	–	95.6	–	–	·
COc1ccc(C(N)CCc2ccco2)cc1 (stereo not given)	–	99	–	–	–
COc1ccc(OCC(O)Cn2c(N)nc3c2c(=O)[nH]c(=O)n3C)cc1 (stereo not given)	–	·	–	–	60.8
SMILES	PfGluPho inh	ALR H2O2 inh	M18AAP inhibitor	Cardio protect	PHOSPHO1 block
CCOc1ccc(/C=N/NC(=O)NC23CC4CC(CC(C4)C2)C3)cc1O	–	99	–	–	–
Cc1noc(C)c1COC(=O)CCN1c2ccccc2Sc2ccccc21	–	92.7	–	–	–
Cc1ccc(-c2nc3s/c(=C\c4ccco4)c(=O)n3n2)cc1	–	–	–	–	95
CN(C)c1ccc(NC(=S)NCC2CCCO2)cc1 (stereo not given)	–	99	–	–	–
c1ccc(-[n+]2nc(Nc3cccc4ccccc34)sc2-c2c3ccccc3cc3ccccc23)cc1	83.5	–	·	–	·
CCOC(=O)c1ccc2c(c1)nc(SC/C(O)=C(\C#N)c1nc3ccccc3[nH]1)n2CC	–	–	–	–	88
C=CCNc1sc(C(=O)c2ccccc2)c(N)c1C#N	–	·	–	–	95.9
CCOc1ccc2[nH]c(=O)c(CN(C(=O)N3CCOCC3)C3CC3)cc2c1	·	·	·	·	–
Cc1ncsc1CCC(=O)N1CCCC(Nc2ccc(F)c(F)c2)C1 (stereo not given)	–	–	–	–	–
c1ccc(CC2CCN(c3nnnn3-c3ccccc3)CC2)cc1	–	–	–	–	–
N#CCN1CCN(CC(=O)c2ccc(Br)cc2)CC1	–	–	–	–	–
Cc1ccc(C)c(S(=O)(=O)Nc2cc(SCC(=O)O)c(O)c3ccccc23)c1	104	–	–	–	71
CCN(CC)c1ccc(/C=N/NC(=O)OC)c(O)c1	–	98	–	–	–
Cc1ccc(OCC(=O)NCCCNC(=O)c2ccncc2)cc1C	–	–	–	–	–
COc1cccc(/C=N/NC(=O)c2ccc3nc[nH]c3c2)c1O	–	–	–	–	–
COC(=O)CCC(=O)OC1(C)C(=O)C=C2C=C(C3CC3)N(C(CO)CO)C=C2C1=O (stereo not given)	–	–	·	–	–
O=C(c1ccccc1)N1CCCc2ccccc21	–	–	–	–	–
CC(C)c1ccc(C2c3[nH]c4ccccc4c3C[C@H]3C(=O)N(c4ccccc4C(=O)N4CCC(C(=O)O)CC4)C(=O)N23)cc1 (stereo not given in full)	–	98	–	–	–
CC1=C/C(=N\Nc2ccccc2[N+](=O)[O-])CC(C)(C)C1	–	98.3	–	–	–
OCCNc1nc2ccccc2nc1NCCO	–	–	–	–	–
COc1ccc(-c2coc3cc(O)ccc3c2=O)cc1O	–	77	–	–	–
CCN(CC)c1ccc2ccc(=O)oc2c1	–	98.4	–	–	–
COc1ccc(C(Nc2ccccn2)c2oc(CO)cc(=O)c2O)cc1 (stereo not given)	–	98	–	–	–
CCN(Cc1ccc(N(C)C)cc1)C(C)C(=O)Nc1ccc(S(=O)(=O)N2CCCC2)cc1 (stereo not given)	–	–	·	–	·
S=C(Nc1ccc(Nc2ccccc2)cc1)N1CCN(c2ncccn2)CC1	–	98.3	–	–	–
SMILES	PfGluPho inh	ALR H2O2 inh	M18AAP inhibitor	Cardio protect	PHOSPHO1 block
Nn1c(SCC(=O)Nc2ccc3c(c2)OCO3)nnc1-c1ccccc1	–	–	–	–	–
Cc1noc(C)c1Cn1nc(C(=O)O)c2ccccc2c1=O	–	–	–	64	–
O=C(COc1cc(Cl)c(Cl)cc1Cl)Nn1cnnc1	–	–	30	–	–
O=C(CSc1ccc(Br)cc1)NCC1(N2CCCCC2)CCCCC1	–	·	·	–	·
Nn1c(=S)[nH]nc(Cc2ccc(O)cc2)c1=O	–	80	–	–	–
Cc1ccc(S(=O)(=O)N(C)C)cc1NC(=O)CCNC(=O)c1ccco1	–	–	–	–	–
O=C(c1ccc(N2C(=O)c3ccccc3C2=O)cc1)N1CCN(S(=O)(=O)c2ccccc2F)CC1	–	·	·	–	·
Cc1ccc(NC(=S)NC(=O)C2CCC2)cc1C	–	–	–	–	–
